Hits are enriched below; roughly 3.8% of the tested compounds scored in any of these assays.
PAFAH2 FP inh: PAFAH2 (human) inhibition | Q99487 | recombinant PAFAH2, FP-rhodamine activity probe, fluorescence polarization | inhibition, % at 3.39 µM | 0.99% of 340,000 active;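 active means inhibition above the mean over all tested compounds plus 3 SD, cut at about 30% in these data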;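 further: inhibitors block probe labeling of enzyme so polarization drops; 0% = enzyme with DMSO and 100% = wells lacking PAFAH2 protein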
pPAFAH inh: pPAFAH (human) enzyme inhibition | recombinant pPAFAH, FP-rhodamine probe fluorescence polarization | inhibition, % at 3.39 µM | 1.5% of 330,000 active;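 active means inhibition above the mean inhibition across the screen plus 3 SD, cut at about 25% in these data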;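 further: inhibitors block binding of the rhodamine activity-based probe so polarization drops; 0% = enzyme with DMSO and 100% = wells lacking pPAFAH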
Target sequence (Q13093 whole entry, looked up): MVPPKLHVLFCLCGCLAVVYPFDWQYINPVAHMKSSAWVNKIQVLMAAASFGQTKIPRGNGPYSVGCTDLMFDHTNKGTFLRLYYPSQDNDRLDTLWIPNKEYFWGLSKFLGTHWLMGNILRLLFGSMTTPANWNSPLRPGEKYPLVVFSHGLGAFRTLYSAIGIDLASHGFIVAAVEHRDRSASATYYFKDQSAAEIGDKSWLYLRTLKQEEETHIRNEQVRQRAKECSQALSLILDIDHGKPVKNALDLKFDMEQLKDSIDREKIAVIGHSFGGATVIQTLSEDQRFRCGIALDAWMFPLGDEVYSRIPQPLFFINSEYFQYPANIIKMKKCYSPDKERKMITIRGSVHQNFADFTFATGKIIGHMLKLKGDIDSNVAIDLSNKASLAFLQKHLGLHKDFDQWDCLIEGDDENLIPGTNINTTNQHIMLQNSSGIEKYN
PfM18AAP inh: blocks P. falciparum M18 aspartyl aminopeptidase. 1.2% of 290,000 active. inhibition, % at 7.35 µM. recombinant PfM18AAP, H-Glu-NHMec fluorogenic cleavage;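 active means inhibition above the campaign mean inhibition over all tested compounds plus 3 SD, cut at about 28% in these data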;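 further: 0% = plate median of test compound wells and 100% = 2 mM ZnCl2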
PAFAH1B3 inh: PAFAH1B3 (human) inhibition | Q15102 | inhibition, % at 3.39 µM | AID 492972 | 0.28% of 340,000 active | recombinant PAFAH1B3, FP-rhodamine probe, fluorescence polarization;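 active means inhibition above the screen-wide average of all tested compounds plus 3 SD, cut at about 25% in these data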;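 further: 0% = enzyme with DMSO only and 100% = wells lacking PAFAH1B3 protein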
Target sequence (Q15102 whole entry, looked up): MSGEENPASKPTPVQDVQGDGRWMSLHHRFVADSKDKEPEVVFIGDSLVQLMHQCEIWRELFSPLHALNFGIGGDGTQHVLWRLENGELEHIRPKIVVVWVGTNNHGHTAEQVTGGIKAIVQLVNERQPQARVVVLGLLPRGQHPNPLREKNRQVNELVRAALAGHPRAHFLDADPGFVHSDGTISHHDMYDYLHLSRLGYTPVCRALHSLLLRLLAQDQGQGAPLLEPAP
Pemphigus Ab inh: inhibitors of pemphigus antibody binding to human desmoglein-3; P32926; DSG3-coupled beads, scFv-anti-DSG3-GFP binding, flow cytometry; active compounds read low; binding (percent of control), % at 10 µM; 0.48% of 310,000 active;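 active means binding more than 3 SD below its plate's average and above zero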;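 further: hits lower antibody fragment binding to DSG3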
PAFAH1B2 inh: blocks human PAF acetylhydrolase 1b catalytic subunit 2; P68402; recombinant PAFAH1B2, FP-rhodamine activity probe, fluorescence polarization; inhibition, % at 3.39 µM; 1.2% of 340,000 active;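 active means inhibition above the mean of all tested compounds plus 3 SD, cut at about 24% in these data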;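 further: 0% = enzyme with DMSO and 100% = wells lacking PAFAH1B2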
* marks the source's active call; other numbers are inactive results; ? = inconclusive; · = not tested or not shown.

SMILES	PAFAH2 FP inh	pPAFAH inh	PfM18AAP inh	PAFAH1B3 inh	Pemphigus Ab inh	PAFAH1B2 inh
Cc1ccsc1C(=O)OCC(=O)NCc1cccs1	·	·	·	·	103.3	·
CC(=O)N1CCC(C(=O)Nc2ccc(S(=O)(=O)N3CCC(C)CC3)cc2)CC1	8.3	-1.1	1.7	-1.7	·	28.7*
NC(=O)CSc1ccc(Br)cc1	-6.1	0.8	-10.8	3.1	96.1	49.6*
Cc1nc(N)sc1-c1csc(Nc2ncccn2)n1	8.9	·	-1.0	9.0	-54.0*	-6.1
CC(C)CC1C(=O)N(Cc2cn(Cc3ccco3)nn2)CCS(=O)(=O)N1Cc1ccc(-c2ccc(Cl)cc2)cc1 (stereo unspecified)	·	·	·	·	103.0	·
COCCN(C(=O)c1ccc(OCC(C)C)cc1)c1c(N)n(Cc2ccccc2)c(=O)[nH]c1=O	-14.1	31.0*	·	-9.9	94.1	-0.2
Cc1nccn1CC(=O)c1ccccc1	·	·	·	·	104.4	·
COc1cccc(N2CCN(S(=O)(=O)c3cc4c(cc3Cl)NC(=O)CO4)CC2)c1	-4.1	1.5	0.4	-4.0	50.3	2.1
O=C(O)C1(c2ccccc2)CCN(S(=O)(=O)c2ccc(F)c(F)c2)CC1	-9.7	-2.2	2.6	4.8	111.3	27.2*
COc1cccc(CNC(=O)c2ccc(S(=O)(=O)N3CCCCC3)cc2)c1	·	·	·	·	99.3	·
COc1ccc(CN(C)C(=O)CCc2ccc(S(=O)(=O)N3CCCCCC3)cc2)c(OC)c1	0.7	11.6	·	-2.0	101.1	1.2
Cc1ccc(NC(=O)c2ccc(Cl)c(S(=O)(=O)N3CCCCCC3)c2)nc1	-6.3	1.0	·	-2.4	·	2.1
O=C(CNC(=O)c1ccc(Br)cc1)N=Nc1c(O)[nH]c2ccc([N+](=O)[O-])cc12	0.5	4.9	-6.7	1.6	35.0*	-0.3
Cc1cc(C)n(CC(O)COc2ccccc2Br)n1 (stereo unspecified)	1.1	-4.3	6.5	4.5	133.2	2.8
O=C1C(SCCO)=C(SCCO)C(=O)c2ccccc21	49.8*	3.8	·	46.5*	92.3	46.0*
Fc1ccc(CSc2ncnc3c2oc2ccccc23)cc1	4.4	2.1	10.5	0.4	68.9*	-2.6
Cc1ccc(-n2c(-c3ccncc3)nnc2-c2cccs2)cc1	0.8	-2.2	-14.7	0.1	-8.5*	0.2
COc1ccc(NC2CC(=O)N(c3cccc([N+](=O)[O-])c3)C2=O)cc1 (stereo unspecified)	17.7	2.8	2.8	7.2	113.5	0.1
CCCCNC(=S)NNC(=O)c1c(C)nc2ccccn12	-1.6	4.5	38.2*	4.7	98.1	2.3
CCCc1cc(=O)oc2cc(OCC(=O)NC3CC(C)(C)NC(C)(C)C3)ccc12	-1.4	3.8	0.2	2.4	109.7	-1.5
COc1ccc(OC)c(Nc2nc(-c3sc(NC(=O)CC(C)C)nc3C)cs2)c1	2.9	30.4*	4.4	10.1	·	8.3
OC(c1ccccc1)C(O)c1ccccc1 (stereo unspecified)	·	-0.3	·	·	90.7*	·
c1coc(CSSCc2ccco2)c1	49.8*	5.7	·	29.6*	·	17.1
O=C(CCS(=O)(=O)c1ccc(Br)cc1)NCCC1=CCCCC1	-0.1	1.3	-7.5	10.2	75.6	25.7*
O=C(NCc1cccnc1)c1cc(Sc2cccc(Cl)c2)nc2ccccc12	10.0	33.2*	-7.7	-4.2	105.3	1.6
SMILES	PAFAH2 FP inh	pPAFAH inh	PfM18AAP inh	PAFAH1B3 inh	Pemphigus Ab inh	PAFAH1B2 inh
C/C=C(\C)C(=O)Nc1cccc(C2=NOC3(C2)C[C@@H](C(N)=O)N(C(=O)/C(C)=C/C)C3)c1 (stereo partly specified)	2.8	5.2	·	3.8	92.2	2.1
O=C(Cn1nnc(-c2cc(C(F)(F)F)cc(C(F)(F)F)c2)n1)NNC(=S)Nc1ccc(Cl)cc1	2.8	27.2*	-13.2	10.9	·	9.7
Cc1cc(=O)oc2c3c(cc(OCC(=O)N[C@@H](CC(C)C)C(=O)O)c12)OC(C)(C)CC3	12.5	0.5	-3.8	3.7	?	35.4*
COc1ccc(C(=O)NCCC2=CCCCC2)cc1S(=O)(=O)N1CCOCC1	-5.9	7.2	·	1.1	103.8	8.1
CC(C)CN(C(=O)COC(=O)CSc1ccc([N+](=O)[O-])cc1)C1CCS(=O)(=O)C1 (stereo unspecified)	3.4	3.6	·	5.9	103.8	24.7*
CCNc1nc(NC(C)C)nc(N(C#N)C(C)C(=O)N(CC)CC)n1 (stereo unspecified)	·	4.0	-19.9	·	102.1	·
COc1ccccc1C(=O)OCC(=O)NC(=O)NC1CCCCC1	14.1	·	·	0.4	99.9	3.0
CC(C)(Oc1ccc(Cl)cc1)C(=O)O/N=C(\N)c1ccncc1	3.8	3.0	6.1	3.4	126.8	5.8
O=c1c2cc(C(F)(F)F)ccc2sn1-c1ccccc1	·	·	·	·	68.1*	·
Cc1cc(C(=O)Nc2ncn[nH]2)ccc1[N+](=O)[O-]	0.6	0.4	29.6*	-1.4	104.3	3.5
CC1CN(c2ccc(NC(=S)Nc3ccc(N4CC(C)OC(C)C4)cc3)cc2)CC(C)O1 (stereo unspecified)	0.8	6.7	29.1*	0.0	105.8	0.1
CCOc1ccccc1C(=O)NCC(=O)NCCSc1ccc(Br)cc1	-4.1	·	·	3.7	99.6	27.8*
CCOC(=O)c1cc(-c2ccccc2)sc1NC(=O)CSc1nnc(N)s1	-0.5	25.5*	5.3	-2.2	109.6	1.0
CC(C)C(NS(=O)(=O)c1ccc2c(c1)OCCCO2)C(=O)O (stereo unspecified)	7.6	-2.0	-9.7	4.3	125.2	6.2
CCOc1cccc(CNc2ccc(O)cc2)c1OCc1ccccc1Cl	2.1	32.2*	16.4	5.6	93.8	4.8
COc1ccc(N(C(=O)CNC(=O)c2ccco2)C(C(=O)NC2CCCCC2)c2ccco2)cc1 (stereo unspecified)	9.5	7.8	2.4	11.0	102.2	25.6*
COc1ccc2ccc3c(c2c1)N=C[C@]1(O3)N(C)c2ccccc2C1(C)C	5.0	32.7*	6.8	1.7	76.4	-2.2
CNC(=O)CSc1nc2[nH]ncc2c(=O)[nH]1	0.2	-6.9	30.1*	-1.0	98.2	2.3
O=C(NC1CCCCC1)C(c1ccc(O)cc1)N(CC1CCCO1)C(=O)C1COc2ccccc2O1 (stereo unspecified)	-6.1	5.7	4.8	7.0	78.2*	0.4
COc1ccc(Cl)cc1NC(=O)C1Cc2ccccc2CN1S(C)(=O)=O (stereo unspecified)	6.1	5.6	28.3*	-5.8	·	-0.2
COc1ccc(CN2C(=O)C(CC(=O)NCc3ccco3)CC(C(=O)N(C(C)C)C(C)C)=C2C)cc1 (stereo unspecified)	·	·	·	·	97.5	·
N#CC1=C(N)N(c2ccccc2)C2=C(C(=O)CCC2)C1c1cccs1 (stereo unspecified)	-1.6	11.7	29.1*	-7.7	98.7	-0.4
O=C(/C=C/c1ccc2c(c1)OCO2)NCCS(=O)(=O)N1CCN(c2ccccc2)CC1	·	·	·	·	103.9	·
Nc1ncccc1C(=O)OCC(=O)N1CCN(S(=O)(=O)c2ccc(Cl)cc2)CC1	5.1	-4.1	·	6.3	98.9	24.2*

Screens (PubChem BioAssay)
